From the supplement of paper PMC12582362
Counter-ions that a name gives are not always drawn. Out of some 1,500 compounds screened, about 30 (2%) showed activity.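 How the source made its calls: active = robust z-score below -2; a few such results were not called.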 For the sample, actives were picked, then their nearest neighbours and some compounds at random.

Each compound was assayed on optoTopBP1 Flp-In 293 T-REx (HEK293) cells (assay: light-induced TopBP1 condensate (nuclear foci) count, plate-normalised robust z-score vs non-control wells; higher = more TopBP1 condensates (negative = condensation inhibitor), active = hit call of the paper). Settings: 10 µM; incubation time 2 h.

Compound | light-induced TopBP1 condensate (z-score)
CC(=O)O[C@H]1C[C@@H]2CC[C@@H]3[C@H](CC[C@@]4(C)[C@H]3C[C@H]([N+]3(C)CCCCC3)[C@@H]4OC(C)=O)[C@@]2(C)C[C@@H]1N1CCCCC1 [Vecuronium bromide] | 0.392 (inactive)
Oc1ccc(OCc2ccccc2)cc1 [Monobenzone] | -2.29 (active)
CC(C)(C)NCC(O)CSc1nc(-c2ccc(C(N)=O)s2)cs1 (stereo unspecified) [Arotinolol hydrochloride] | -0.455 (inactive)
CC(COc1ccccc1)NN (stereo not drawn) [Phenoxypropazine dihydrochloride] | 0.724 (inactive)
CC(C)(CO)[C@@H](O)C(=O)NCCC(=O)NCCSSCCNC(=O)CCNC(=O)[C@H](O)C(C)(C)CO [Pantethine] | 0.505 (inactive)
Cc1cc(/C=C/c2ccc3cc(N(C)C)ccc3[n+]2C)c(C)n1-c1ccccc1 [Pyrvinium pamoate] | -4.74 (active)
CN(C)c1cc(NC(=O)CNC(C)(C)C)c(O)c2c1C[C@H]1C[C@H]3[C@H](N(C)C)C(O)=C(C(N)=O)C(=O)[C@@]3(O)C(O)=C1C2=O [Tigecycline] | 0.904 (inactive)
CC(C)(CO)C(O)C(=O)NCCCO (stereo not drawn) [Panthenol (D)] | 0.585 (inactive)
COc1ccc(C(=O)c2ccc(C)cc2)c(O)c1 [Mexenone] | 0.105 (inactive)
Cc1nc2ccccc2n1Cc1ccc(Cl)cc1 [Chlormidazole] | -0.19 (inactive)
COc1cc(NS(=O)(=O)c2ccc(N)cc2)nc(OC)n1 [Sulfadimethoxine] | 0.224 (inactive)
C[C@@H](CN1CC(=O)NC(=O)C1)N1CC(=O)NC(=O)C1 [Dexrazoxane hydrochloride] | -0.035 (inactive)
Cc1cccn2c(=O)c(-c3nnn[nH]3)cnc12 [Pemirolast potassium] | 0.448 (inactive)
COc1c(O[C@@H]2O[C@H](CO)[C@@H](O)[C@H](O)[C@H]2O)cc2c(c1OC)-c1ccc(SC)c(=O)cc1[C@@H](NC(C)=O)CC2 [Thiocolchicoside] | -0.423 (inactive)
CC[C@@H]([C@H](C)O)n1ncn(-c2ccc(N3CCN(c4ccc(OC[C@@H]5CO[C@@](Cn6cncn6)(c6ccc(F)cc6F)C5)cc4)CC3)cc2)c1=O [Posaconazole] | -2.52 (active)
Nc1ccn([C@@H]2O[C@H](CO)[C@@H](O)[C@@H]2O)c(=O)n1 [Cytarabine] | -1.9 (inactive)
CCc1oc2ccccc2c1C(=O)c1ccc(O)cc1 [Benzarone] | 1.57 (inactive)
CC(N)C12CC3CC(CC(C3)C1)C2 (stereo unspecified) [Rimantadine Hydrochloride] | -0.685 (inactive)
C=C(NC(=O)C(=C)NC(=O)c1csc(C2=N[C@@H]3c4csc(n4)[C@H]4NC(=O)c5csc(n5)[C@H]([C@](C)(O)[C@@H](C)O)NC(=O)[C@H]5CSC(=N5)/C(=C/C)NC(=O)[C@H]([C@@H](C)O)NC(=O)c5csc(n5)[C@]3(CC2)NC(=O)[C@H](C)NC(=O)C(=C)NC(=O)[C@H](C)NC(=O)[C@H]([C@@H](C)CC)N[C@@H]2C=Cc3c([C@H](C)O)cc(nc3[C@H]2O)C(=O)O[C@@H]4C)n1)C(N)=O [Thiostrepton] | -3.34 (active)
Cn1cc([S+](C)[O-])c(=O)c2ccc(F)cc21 (stereo not drawn) [Flosequinan] | 0.501 (inactive)
O=C(O)c1ccccc1Nc1cc(Cl)ccc1C(=O)O [Lobenzarit disodium] | 0.707 (inactive)

Compound | light-induced TopBP1 condensate (z-score)
CC(=O)CC(c1ccccc1)c1c(O)c2ccccc2oc1=O (stereo not drawn) [Warfarin] | 0.476 (inactive)
CC(C(=O)O)c1ccc(C(=O)c2cccs2)cc1 (stereo not drawn) [Suprofen] | -0.434 (inactive)
Cc1ccc2c(Cl)cc(Cl)c(O)c2n1 [Chlorquinaldol] | -9.09 (active)
CCOCCn1c(N2CCCN(C)CC2)nc2ccccc21 [Emedastine] | -0.971 (inactive)
COCC(=O)O[C@]1(CCN(C)CCCc2nc3ccccc3[nH]2)CCc2cc(F)ccc2[C@@H]1C(C)C [Mibefradil] | -2.07 (active)
CC(=O)Nc1c(I)c(NC(C)=O)c(I)c(C(=O)O)c1I [Diatrizoic acid dihydrate] | -0.965 (inactive)
CC(C)=CCOc1ccc(/C=C/C(=O)c2ccc(OCC=C(C)C)cc2OCC(=O)O)cc1 [Sofalcone] | 0.373 (inactive)
O=C(CCCCC(=O)Nc1c(I)cc(I)c(C(=O)O)c1I)Nc1c(I)cc(I)c(C(=O)O)c1I [Iodipamide] | -0.465 (inactive)
CCN(CC)CCCC(C)Nc1ccnc2cc(Cl)ccc12 (stereo not drawn) [Chloroquine diphosphate] | -0.187 (inactive)
CCOc1ccccc1OCCN[C@H](C)Cc1ccc(OC)c(S(N)(=O)=O)c1 [(R)-Tamsulosin hydrochloride] | 0.258 (inactive)
COc1ccccc1Oc1c(NS(=O)(=O)c2ccc(C(C)(C)C)cc2)nc(-c2ncccn2)nc1OCCO [Bosentan] | 0.343 (inactive)
CN1CCC(=C2c3ccccc3Sc3ccccc32)CC1 [Pimethixene maleate] | -1.21 (inactive)
N=c1ccn2c(n1)O[C@H]1[C@H](O)[C@@H](CO)O[C@H]12 [Ancitabine hydrochloride] | -2.02 (active)
CC1(C)O[C@@H]2C[C@H]3[C@@H]4CCC5=CC(=O)C=C[C@]5(C)[C@H]4[C@@H](O)C[C@]3(C)[C@]2(C(=O)CO)O1 [Desonide] | -0.951 (inactive)
CC(COc1ccccc1)NC(C)C(O)c1ccc(O)cc1 (stereo not drawn) [Isoxsuprine hydrochloride] | -0.14 (inactive)
CC(NN)c1ccccc1 (stereo unspecified) [Mebanazine] | 0.298 (inactive)
Cc1cc(C(C)(C)CC(C)(C)C)ccc1OCCOCC[N+](C)(C)Cc1ccccc1 [Methyl benzethonium chloride] | -0.593 (inactive)
CCOC(=O)c1c(N)sc2c1CCN(Cc1ccccc1)C2 [Tinoridine hydrochloride] | 0.308 (inactive)
COC(=O)Nc1nc2cc(C(=O)c3ccccc3)ccc2[nH]1 [Mebendazole] | -1.07 (inactive)
O=c1oc2cc(O)ccc2s1 [Tioxolone] | 0.00597 (inactive)
